Molecules are shown by their SMILES. About 4,300 (8.3%) of roughly 52,000 compounds were called active. The sample holds actives, similar compounds and a random draw of the others, so the mix is not that of the screen. Unmarked numbers belong to inactive results. No stated cut-off is given here; in the data, active means survival mostly below about 52% (no sharp cut-off); inactive means mostly above about 56%.

This assay concerns DeltatarO mutant. Description: growth inhibition of S. aureus wild type versus tarO mutant, primary screen, teichoic acid synthesis inhibitors, RN4220, OD600 (AID 463173). Conditions: OD600, 18 h, stronger effect = lower value, screened at 18.75 µg/mL (by protocol).
Take `COc1cccc(NC(=O)Nc2cccc(-c3cn4cccnc4n3)c2)c1`: the survival was 78%.
Under `CN1CCN(C(=O)c2ccccc2C(=O)O)CC1` stands 96%; under `Cc1cc(F)ccc1NC(=O)CCS(=O)(=O)c1ccc2c(c1)CC(C)N2C(=O)C1CC1` (stereo not given), 81%.
Under `CCOC(=O)c1ccc(-c2ccc(/C=C(\C#N)C(=O)Nc3ccc(OCC)cc3)o2)cc1` stands 60%; under `Cc1cccc(C(C)C)c1NC(=O)c1ccc2c(c1)CCN2S(C)(=O)=O`, 74%.
On to `O=C(CSc1nnc(CNC(=O)c2c(F)cccc2Cl)o1)Nc1cccc(F)c1`, for which the survival is 82%.
With `CCN(C(=O)c1ccco1)c1nnc(Cn2nnc3ccccc32)s1`, the survival is 91%.
Under `CCOC(=O)COc1ccc([N+](=O)[O-])cc1-c1ccnc2cc(-c3ccc(Cl)cc3)nn12` stands 89%.
Under `CCN(CC)C(=O)c1sc(NC(=O)C2c3ccccc3Oc3ccccc32)c(C(=O)OC(C)C)c1C` stands 30% (active).
With `Cc1ccc(CNc2ncnc3c2c(-c2ccccc2)cn3-c2ccccc2)cc1`, the survival was 90%.
On to `COCCN1C(=O)c2[nH]nc(-c3ccccc3O)c2C1c1ccc(Cl)c(Cl)c1` (stereo not given), for which the survival was 3% (active).
Under `O=C(CCCCCn1c(=O)c2sccc2n(CC(=O)Nc2cccc(Cl)c2)c1=O)NCc1ccc2c(c1)OCO2` stands 57%; under `CCc1cccc(C)c1NC(=O)Cn1cc2c(n1)CCCCC2`, 90%.
Under `O=C(Cn1c(=O)oc2cc(S(=O)(=O)NCc3ccccc3)ccc21)Nc1cccc(F)c1` stands 78%.
`COc1cccc2c1Oc1ncccc1N(C(=O)Nc1ccc(F)c(Cl)c1)C2`: the survival is 135%.
Under `COC(=O)c1sc(-c2ccccc2)cc1NC(=O)Nc1ccc(Cl)cc1` stands 11% (active); under `COc1ccc(-c2c(C)nn3c(-c4ccccc4)cc(-c4ccccc4)nc23)cc1OC`, 96%; under `CCOc1ccccc1NC(=O)C1=C(C)Nc2ncnn2C1c1sccc1C` (stereo not given), 92%.
Turning to `Cc1ccc(N2CCN(S(=O)(=O)c3nnc(NC(=O)c4ccc(C(C)C)cc4)s3)CC2)cc1`, the survival was 42% (active).
Under `Cc1cc(C)cc(-n2c(SCC(=O)Nc3ccc4c(c3)OCCO4)nc3c([nH]c4ccccc43)c2=O)c1` stands 126%; under `Cc1ccc2cc(CN(Cc3cccnc3)C(=O)c3cccnc3)c(=O)[nH]c2c1`, 106%; under `CC1(c2ccccc2)OC(=O)C(C#N)C12CCCCC2` (stereo not given), 103%.
Under `COc1cc2oc(=O)c(CC(=O)NCc3ccc(OC)c(OC)c3)c(C)c2cc1Cl` stands 71%; under `COc1ccccc1CNC(=O)CCC1N=C2c3ccccc3N=C(SCc3cccc(Cl)c3)N2C1=O` (stereo not given), 49%; under `CCCCNC(=O)CSc1nc2cc3c(cc2c(=O)n1CCCC(=O)NCCc1ccc(OC)c(OC)c1)OCO3`, 109%.
Under `CCOC(=O)c1c(C)[nH]c(C)c1S(=O)(=O)NCC(=O)Nc1cccc(SC)c1` stands 66%.
Consider `CCc1cccc(NC(=O)c2nnn(Cc3ccc(SC)cc3)c2N)c1`, for which the survival was 59%.
For the molecule `CCOc1ccc(-c2nn(CC(=O)NC3CCCCC3)c3c2cnc2ccc(C)cc23)cc1`, the survival is 107%.
Under `COc1ccc(-c2cn3c(n2)sc2cc(C(=O)Nc4ccc(F)cc4Cl)ccc23)cc1` stands 61%.
Under `CCOC(=O)c1cc(S(=O)(=O)N2CCN(c3cccc(C)c3C)CC2)[nH]n1` stands 81%.
With `CCc1ccccc1NC(=O)CCCN1C(=O)CCn2nc(-c3cn(C)c4ccccc34)cc21`, the survival was 130%.
Under `O=S(=O)(c1ccc(Br)cc1)c1nc(-c2ccco2)oc1SCc1ccccc1F` stands 44% (active); under `CCCCOC(=O)c1ccc(NC(=O)CSc2nc3c(c(=O)[nH]2)CCC3)cc1`, 55%; under `Cc1ccc2nc(Cl)c3cc(C(=O)N4CCCCC4C)sc3c2c1` (stereo not given), 23% (active).
Under `Cc1ccc(N2CCN(C(=O)C3CCN(c4ncnc5c4nc4n5CCCCC4)CC3)CC2)c(C)c1` stands 79%; under `CCCOc1ccc(C(=O)Nc2cccc(-c3nc4ccccc4[nH]3)c2)cc1`, 28% (active); under `Cc1ccccc1NC(=O)c1c(C)oc2ccc(O)c(CN(C)Cc3ccccc3)c12`, 81%.
As for `CCOc1ccc(NC(=O)Cn2c(=O)n(CCCCC(=O)NCc3ccc4c(c3)OCO4)c(=O)c3ccccc32)cc1`, the survival is 85%.
Under `CC(C)CCNC(=O)C1CCN(C(=O)c2cc3sccc3n2Cc2ccc(Cl)cc2)CC1` stands 40% (active); under `COc1ccccc1NC(=O)c1c(NC(=O)c2cccs2)sc2c1CCC(C(C)(C)C)C2` (stereo not given), 139%; under `Cc1ccccc1NC(=O)c1c(NC(=O)C(C)Oc2cccc(Cl)c2)sc2c1CCCC2` (stereo not given), 40% (active).
Take `CCc1ccc(-n2nc(C)c3c(C(=O)N4CCN(c5ccccc5)CC4)cc(C)nc32)cc1`: the survival was 94%.
Under `Cc1ccc(OCC(=O)Nc2cccc(-c3nc4ccccc4o3)c2C)cc1C` stands 55% (active); under `CCOC(=O)c1c(C)[nH]c(C)c1S(=O)(=O)N1CCC(C(=O)NCc2ccc(C)cc2)CC1`, 72%.
Under `CC1CCN(c2oc(-c3cccs3)nc2S(=O)(=O)c2ccc(Cl)cc2)CC1` stands 17% (active); under `CCCc1cc(=O)[nH]c(Nc2cc(C)cc(C)c2)n1`, 108%; under `CCc1c(C)nc2nncn2c1Nc1ccc(Cl)cc1`, 91%.
Under `O=C(CSc1nc2ccncc2[nH]1)Nc1ccccc1C(F)(F)F` stands 87%; under `NC1CCN(C(=O)NC2CCCCC2)CC1`, 89%.
In the case of `CCOc1ccc(N2CC(c3nc4ccccc4n3Cc3ccccc3F)CC2=O)cc1` (stereo not given), the survival was 103%.
Under `COc1cccc(NC(=O)C2CCCN(S(=O)(=O)c3cccc4nonc34)C2)c1` (stereo not given) stands 90%.
Under `O=c1c2cnn(-c3ccc(F)cc3)c2ncn1Cc1ccc(F)cc1` stands 106%; under `CN(C(=O)CSc1nc2ccc(NC(=O)COc3ccc(F)cc3)cc2s1)c1ccccc1`, 73%; under `COc1ccc(CNC(=O)C(C)Sc2nc(-c3ccccc3)cc(C(F)(F)F)n2)cc1` (stereo not given), 165%.
Under `CCc1ccccc1NC(=O)Cn1nc(C(F)(F)F)c2c1CCCC2` stands 77%; under `Cc1ccc2c(=O)c(C(=O)c3ccc(F)cc3)cn(CC(=O)NCc3ccccc3)c2n1`, 82%; under `Cc1ccccc1Cn1c(CCCNC(=O)C2CCCCC2)nc2ccccc21`, 90%.
Take `CC(NCc1ccc(F)cc1)C(=O)NC1CCCCC1` (stereo not given): the survival was 79%.
Under `CCOc1ccc(NC(=O)CSc2nnc(-c3ccc(OCC)cc3)o2)cc1` stands 94%; under `Cc1ccc2nc(N(Cc3cccnc3)C(=O)C3COc4ccccc4O3)sc2c1` (stereo not given), 94%.
Under `CCOc1ccc(Cn2c(-c3ccc(OCC)c(OC)c3)nc3ccccc32)cc1OC` stands 79%; under `CCOC(=O)CNC(=O)N1CCN(S(=O)(=O)c2ccc3c(ccn3C)c2)CC1`, 32% (active).
As to `Cc1ccc(-c2cc(C(F)(F)F)c(C#N)c(SCC(=O)Nc3ccccc3)n2)cc1`, the survival was 53% (active).
Regarding `CNC(=O)C1c2ccccc2Oc2ccccc21`, the survival is 91%.
Under `Cc1cc(=O)[nH]c2nnc(SCc3ccc(C(F)(F)F)cc3)n12` stands 74%; under `CCN(C(=O)c1cccs1)c1nnc(-c2cccc(C)c2)s1`, 93%; under `CC(=O)c1ccc(NC(=O)C2CCCN(S(=O)(=O)c3ccc4c(c3)CCCN4C(C)=O)C2)cc1` (stereo not given), 93%.
Under `COc1cccc(C(=O)N2c3ccc(C)cc3C(C)(c3ccccc3)CC2(C)C)c1` (stereo not given) stands -5% (active).
Under `COc1ccc(-c2nn(-c3cccc(F)c3)c3c2cnc2cc(OC)c(OC)cc23)cc1` stands 67%; under `Cc1ccc(S(=O)(=O)c2nc(-c3ccc(Cl)cc3)oc2N2CCCCCC2)cc1`, 36% (active).
As to `Cc1oc(C(C)(C)C)cc1C(=O)NCCO`, the survival was 77%.
For the molecule `Cc1cc(-c2nc3ncccc3o2)ccc1NC(=O)c1ccc(Br)cc1`, the survival was 174%.
As for `COc1ccc(NC(=O)c2ccco2)cc1NC(=O)c1ccccc1[N+](=O)[O-]`, the survival was 49%.
Under `Cn1nc(C(=O)N2CCN(c3ccccc3)CC2)c2c1-c1ccccc1SC2` stands 80%; under `Cc1ccc(OCCCn2c(CCNC(=O)C3CCCCC3)nc3ccccc32)c(C)c1`, 64%.
Under `Cc1cccc(OCC(=O)Nc2ccc3nc(SCc4ccccc4)sc3c2)c1` stands 112%; under `O=C(C1CC1)N1CCN(c2nc3ccc(F)cc3s2)CC1`, 117%.
Under `CCCN(C(=O)COc1cc(=O)n(CC)c2ccccc12)c1ccc(C(C)C)cc1` stands -22% (active); under `Cc1nc2nc(SCC(=O)NC(C)c3ccccc3)nn2c(C)c1Cc1c(F)cccc1Cl` (stereo not given), 68%.
For `Cc1ccc(CNc2ncnc3c2cnn3-c2ccc(C)cc2C)cc1`, the survival is 77%.
On to `CCOC(=O)c1ccc(NC(=O)c2c(-c3c(F)cccc3Cl)noc2C)cc1`, for which the survival is 59%.
On to `CCC(C)NC(=O)c1c(C)oc2ncn(CC(C)C)c(=O)c12` (stereo not given), for which the survival was 79%.
Under `Clc1cccc(-n2ncc3c(N4CCN(Cc5ccccc5)CC4)ncnc32)c1` stands 25% (active); under `COc1ccc(Br)c2c1-c1nc(NC(=O)c3ccccc3SC)sc1C2`, 105%.
Under `O=C(/C=C/c1ccccc1)C1=C(O)C(=O)N(CCO)C1c1ccc2c(c1)OCO2` (stereo not given) stands 79%; under `CCc1ccc(NC(=O)CC2C(=O)N(c3cccc(OC)c3)C(=O)N2Cc2ccco2)cc1` (stereo not given), 25% (active); under `CC(C)Sc1ncc(Cl)c(C(=O)N(Cc2ccc(F)cc2)C2CCS(=O)(=O)C2)n1` (stereo not given), 76%.
Under `O=C(CC1N=C2c3ccccc3N=C(SCc3ccc(Cl)cc3)N2C1=O)NCc1cccs1` (stereo not given) stands 75%; under `CCN(CC)CCNC(=O)c1c(C)oc2ncn(C)c(=O)c12`, 91%; under `CCOc1c(Cl)cc(CNc2ccc3[nH]c(=O)[nH]c3c2)cc1OC`, 95%.

The values are drawn from PubChem BioAssay AID463173 (ICCB-Longwood Screening Facility, Harvard Medical School, 2010).
